For 8 compounds, inhibition results are on record in PubChem BioAssay AID602327 (NMMLSC, 2012).

This is one part of the list. Calls of active or inactive are those of the source. Rule as the data show it: active = inhibition above about 25%; inactive = the rest.

The target of this assay is Lethal factor (Bacillus anthracis) (UniProt P15917). The assay can be described thus: Bacillus anthracis LF protease inhibitors, confirmation, biochemical, multiplex microsphere (AID 602327). To be noted: multiplex microsphere protease cleavage assay; at 10 µM; active compounds read high.
Lethal factor (Bacillus anthracis), sequence (P15917 whole entry, looked up): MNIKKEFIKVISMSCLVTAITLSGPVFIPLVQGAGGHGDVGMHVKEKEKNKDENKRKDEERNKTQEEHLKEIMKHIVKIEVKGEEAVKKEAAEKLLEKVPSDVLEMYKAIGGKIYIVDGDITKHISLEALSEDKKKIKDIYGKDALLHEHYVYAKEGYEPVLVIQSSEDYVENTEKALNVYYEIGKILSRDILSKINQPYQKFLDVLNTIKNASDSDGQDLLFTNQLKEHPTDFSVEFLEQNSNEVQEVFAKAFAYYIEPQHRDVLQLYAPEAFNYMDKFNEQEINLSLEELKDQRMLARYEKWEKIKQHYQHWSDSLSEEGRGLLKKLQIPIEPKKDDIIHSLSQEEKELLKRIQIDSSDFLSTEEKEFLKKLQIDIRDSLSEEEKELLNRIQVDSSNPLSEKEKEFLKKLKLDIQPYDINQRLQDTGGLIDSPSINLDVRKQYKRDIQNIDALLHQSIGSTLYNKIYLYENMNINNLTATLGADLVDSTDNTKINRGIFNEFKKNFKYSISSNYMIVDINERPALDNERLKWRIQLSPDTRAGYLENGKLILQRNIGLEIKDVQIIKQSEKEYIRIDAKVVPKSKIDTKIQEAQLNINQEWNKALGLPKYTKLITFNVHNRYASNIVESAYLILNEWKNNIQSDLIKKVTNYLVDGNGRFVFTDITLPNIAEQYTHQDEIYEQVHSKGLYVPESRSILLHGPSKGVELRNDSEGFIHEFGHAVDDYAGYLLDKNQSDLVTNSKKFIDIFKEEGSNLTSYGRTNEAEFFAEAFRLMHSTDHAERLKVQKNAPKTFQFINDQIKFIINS
As for `CC(=O)OCCN(CCCn1c(-c2ccncc2)nc2ccccc21)c1nc(-c2ccc(C)cc2)cs1`, the inhibition was 0.3% (inactive). With `COc1ccc(-c2cc3c(c4c2ccn4C)C2CCC3C2)cn1` (stereo not drawn), the inhibition was 26.4% (active).

Consider `O=C(CN1CCN(c2ccccc2O)CC1)NC(=O)NCc1ccccc1`, for which the inhibition was -1.7% (inactive).

With `O=C(OCC(=O)c1c[nH]c2ccccc12)c1cccc(O)c1`, the inhibition was -2.5% (inactive).

Consider `CCOc1ncccc1C(=O)OCC(=O)c1c[nH]c2ccccc12`, for which the inhibition is 10.4% (inactive). As for `Cc1cc2ccccc2n1CCNC(=O)COc1ccc2ccccc2c1`, the figure is 0.2% (inactive); as for `Cc1ccc(CNC(=O)c2cccc3c2C(=O)c2ccc(N4CCC(C)CC4)cc2S3(=O)=O)cc1`, 7.9% (inactive); as for `Cc1cc2cc(CNC(=O)c3ccc(S(=O)(=O)N4CCOCC4)cc3)ccc2[nH]1`, -0.8% (inactive).

In general, inhibition refers to the change of the read-out against control, counted positive when it falls.
